Screens (PubChem BioAssay)
miR-21 act: qHTS Assay for Modulators of miRNAs and/orActivators of miR-21; HeLa miR-21 FLuc reporter, luciferase, 48 h; Potency, µM (highest dose often 38.3 µM), hits mostly activators; 340,000 tested, under 10 active;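 also: miR-21 action dims this reporter so a rising signal means less miR-21 action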
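Using DMEM plus 10% FBS, HeLa miR-21-FLuc cells are incubated with test compounds (final up to about 40uM) for 48 hours; firefly luciferase signal is then imaged following reagent-mediated lysis.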
KinaseGlo FLuc: Counterscreen for Luciferase (Kinase-Glo TM) Inhibition | Luciferin 4-monooxygenase (Photuris pensylvanica), Q27757 | Kinase-Glo luciferase, ATP luminescence, 8 min | Potency, µM (doses to about 38.3 µM), usual class: inhibitors | 0.28% of 200,000 active; also: nearly all actives have a fitted effect of over 60% in size
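Kinase-Glo luciferase light output from ATP and luciferin was measured with 10 uM ATP, within the enzyme's linear range. Buffer: 50 mM imidazole pH 7.2, 50 mM KCl, 7 mM MgCl2, 0.01% Tween 20, 0.05% BSA; luminescence read after 8 min at ambient temperature.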
gsp ag: qHTS for Agonist of gsp, the Etiologic Mutation Responsible for Fibrous Dysplasia/McCune-Albright Syndrome: qHTS; gsp mutant cells, cAMP HTRF, 30 min; Potency, µM (top dose mostly 76.9 µM), actives largely listed as activators; 0.13% of 340,000 active; AID 624287, 2012; active = well fitted activation curve with a large enough effect; inconclusive = small, poorly fitted or top-dose-only effect, or another doubt; inactive = no such curve, though single readings can be large or run the other way; cell line not stated here;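 also: phosphodiesterase inhibitor Ro 20-1724 added with compounds to block cAMP breakdown; nearly all actives have a fitted effect of over 60% in size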
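Cells stably selected in G418 were plated at 2000/well, grown 16-24 hr, then given compounds in DMSO with the PDE inhibitor […] (300 uM solution added) for 30 min at 37C; cAMP was read by HTRF.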
RXFP1 agonist: qHTS Assay for Agonists of the Relaxin Receptor RXFP1; Relaxin receptor 1 (Homo sapiens), Q9HBX9; HEK293T-RXFP1 cAMP TR-FRET, 30 min; response scale: percent of porcine relaxin response, buffer zero; Potency, µM (series often up to 57.5 µM), usual class: activators; 0.3% of 370,000 active; also: nearly all actives have a fitted effect of over 60% in size
Target sequence (Q9HBX9 whole entry, looked up): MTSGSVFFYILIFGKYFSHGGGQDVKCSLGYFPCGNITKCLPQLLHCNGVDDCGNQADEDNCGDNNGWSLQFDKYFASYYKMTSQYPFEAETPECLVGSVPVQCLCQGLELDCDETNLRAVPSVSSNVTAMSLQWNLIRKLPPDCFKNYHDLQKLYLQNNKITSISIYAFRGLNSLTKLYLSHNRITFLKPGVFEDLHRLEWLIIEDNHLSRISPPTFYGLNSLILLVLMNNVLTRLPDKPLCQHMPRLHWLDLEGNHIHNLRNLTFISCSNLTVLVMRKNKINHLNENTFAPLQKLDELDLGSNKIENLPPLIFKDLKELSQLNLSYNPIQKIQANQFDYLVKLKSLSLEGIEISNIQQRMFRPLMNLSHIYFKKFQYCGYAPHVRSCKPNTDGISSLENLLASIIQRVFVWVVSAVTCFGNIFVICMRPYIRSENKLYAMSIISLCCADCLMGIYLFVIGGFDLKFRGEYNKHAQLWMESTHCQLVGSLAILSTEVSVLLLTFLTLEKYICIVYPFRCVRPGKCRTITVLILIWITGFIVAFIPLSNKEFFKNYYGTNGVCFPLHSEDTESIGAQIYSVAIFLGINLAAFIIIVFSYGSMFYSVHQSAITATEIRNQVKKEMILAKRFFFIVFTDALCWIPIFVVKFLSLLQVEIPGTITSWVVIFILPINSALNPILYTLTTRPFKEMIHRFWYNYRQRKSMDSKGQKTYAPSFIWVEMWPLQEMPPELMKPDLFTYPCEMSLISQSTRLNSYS
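HEK293T cells stably expressing RXFP1 were pretreated with the PDE4 inhibitor Ro 20174, exposed to compounds for 30 min at 37C, lysed, and cAMP was read by TR-FRET. Data normalized to buffer (basal) and 29 nM porcine relaxin (100%).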
gsp antag: qHTS for Antagonists of gsp, the Etiologic Mutation Responsible for Fibrous Dysplasia/McCune-Albright Syndrome: qHTS; gsp-mutant cells, cAMP HTRF, 30 min; Potency, µM (doses to about 76.9 µM), actives largely listed as inhibitors; AID 624288, 2012; 0.4% of 340,000 active; calls by dose curve; cell line not stated here;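 also: intracellular cAMP measured with PDE inhibitor Ro 20-1724 present during compound exposure; nearly all actives have a fitted effect of over 65% in size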
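HTRF cAMP measurement after 30 min RT detection following 30 min, 37C compound treatment alongside […] (added as 300 uM solution) in G418-selected cells seeded at 2000/well and grown 16–24 h.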
RXFP1 antagonist: qHTS Assay for Antagonists of the Relaxin Receptor RXFP1; Relaxin receptor 1 (Homo sapiens), Q9HBX9; HEK293-RXFP1, relaxin-stimulated cAMP HTRF, 30 min; stronger effect = lower value; activity change, negative = inhibition, % at 57.5 µM; 0.59% of 350,000 active; AID 1259400, 2018;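 active = activity change of -60% or lower, but not beyond a set lower limit; inconclusive = change between -60% and -40%, or beyond the set limit; inactive = change above -40%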
Numbers stand for hits; – = inactive; ? = inconclusive; · = not tested or not shown; [ ] = remark or other dose. Most compounds without a hit are left out; they make up all but 1% or so of the library. Unless noted, calls follow the shape of the dose curve; as a rule, active = well fitted curve in the direction sought with a large enough effect; inconclusive = small, poorly fitted or top-dose-only effect, or another doubt; inactive = no such curve, though single readings can be large; an effect the other way counts as inactive or inconclusive.

SMILES | miR-21 act | KinaseGlo FLuc | gsp ag | RXFP1 agonist | gsp antag | RXFP1 antagonist
Cc1cc(-c2c(C)[nH]n(-c3ccc(Cl)cc3)c2=O)n(-c2ccc(Cl)cc2)n1 | – | – | – | – | 32µM | –
C[C@H]1C[C@H](O)c2ccsc2S1(=O)=O | · | · | · | · | · | –
C[C@@H](NCCCc1cccc(C(F)(F)F)c1)c1cccc2ccccc12 | · | · | · | · | · | -68
OC1(c2ccc(F)cc2)CSC(=Nc2cccnc2)N1Cc1ccco1 (stereo not drawn) | – | – | –[15.4 µM] | – | · | -62
CC(Cc1ccccc1)Nc1ncnc2c1ncn2C1OC(CO)C(O)C1O (stereo not drawn) | · | · | · | · | – | ·
Cc1ccc(OCC(=O)NNc2c3ccccc3nc3ccccc23)cc1 | – | – | – | – | 28µM | -67
Cc1ccc(CN2CCc3nc(N4CCN(C)CC4)ncc3C2)s1 | – | · | · | – | · | –
CCOc1ccc(-c2nn(-c3ccccc3)cc2C2NC(=O)NC(C)=C2C(=O)OC(C)C)cc1 (stereo not drawn) | – | · | · | – | · | ·
CCCc1ccccc1OCCNS(=O)(=O)c1cc2c(cc1C)OCC(=O)N2 | – | · | –[15.4 µM] | – | – | -62
C[C@@H](NC(=O)CN(c1ccccc1)S(=O)(=O)N(C)C)c1ccccc1 | – | · | · | – | · | ·
CCNC(=O)c1c2c(nc3ccccc13)C(=O)N(C1CCCCC1)C2 | – | · | · | – | · | –
CCOC(=O)C1=C(C)NC(C)=C(C(=O)OCCNC(=O)c2cccnc2)C1c1cccc([N+](=O)[O-])c1 (stereo not drawn) | – | – | – | – | – | ·
Cc1ccc(-n2nc3c(=O)n(CCCC(=O)NCc4ccc(F)cc4)nc(C)c3c2C)cc1 | – | · | ? | – | – | –
CCN(CC)S(=O)(=O)c1ccc2c(c1)c(=O)c(C(=O)N1CCN(c3ccc(OC)cc3)CC1)cn2C | – | · | · | – | · | ·
O=C(/C=C\Nc1ccc2c(c1)OCO2)c1ccc(Cl)s1 | – | – | – | – | – | –
Cc1cccc(OCC(=O)NNc2c3ccccc3nc3ccccc23)c1 | – | – | – | – | 22µM | ?
CCC(C)n1c(SCc2ccc(F)cc2Cl)nc2ccsc2c1=O (stereo not drawn) | ? | · | · | – | · | –
O=C1CC(c2nc3ccccc3n2CCC2CCCCC2)CN1c1ccccc1Cl (stereo not drawn) | ? | · | · | – | · | –
COC(=O)c1ccccc1N/C=C/C(=O)c1ccc(Br)cc1 | – | – | – | – | – | –
COc1ccc([C@]23Cc4cc(C#N)ccc4C(O2)c2c(c4ccc(OC)cc4oc2=O)O3)cc1 | –[7.66 µM] | · | · | –[11.5 µM] | · | ·
CCOC(=O)c1ccc(Oc2nc(N(C)C)nc(N3CCOCC3)n2)cc1 | – | – | – | – | 50µM | –
O=C(COc1ccc2ccccc2c1)N1CCN(C(=O)c2ccco2)CC1 | – | – | –[15.4 µM] | – | – | -84
Cc1ccc(NC(=O)c2nc(S(=O)(=O)Cc3ccc(F)cc3)ncc2Cl)cc1C | ? | · | · | – | · | ?
O=C(O)CC/C(=N\Nc1ccc([N+](=O)[O-])cc1)c1ccccc1 | – | · | –[15.4 µM] | – | 32µM | –
O=C(Cn1nc(-c2ccccc2)ccc1=O)Nc1ccc(-n2cnnn2)cc1 | – | · | –[15.4 µM] | – | 45µM | ?
SMILES | miR-21 act | KinaseGlo FLuc | gsp ag | RXFP1 agonist | gsp antag | RXFP1 antagonist
CN(C(=O)CC(=O)Nc1ccc2nc3n(c(=O)c2c1)CCCCC3)c1ccccc1F | – | · | · | – | · | ·
CCCNC(=O)c1ccc2c(c1)nc1n2CCCCC1 | – | · | · | – | · | –
CC(=O)c1cccc(N(C(=O)c2csnn2)C(C(=O)NC2CCCC2)c2ccccc2)c1 (stereo not drawn) | – | · | – | – | – | -80
CCOC(=O)c1sc(=NC(=O)c2ccc(C)cc2)n(C)c1C | – | – | –[15.4 µM] | – | – | –
O=C(Nc1ccccn1)c1cc2ccccc2o1 | ? | 8.9µM | – | – | – | –
CC(C)OCCCn1c(=O)c2ccccc2n2c(CCC(=O)N3CCN(c4ccccn4)CC3)nnc12 | – | · | 20µM | – | – | –
O=C(/C(=N\Nc1ccc([N+](=O)[O-])cc1)Sc1nnnn1-c1ccccc1)c1ccccc1 | – | – | – | – | ? | –
Fc1ccc(CSc2ccc3nnc(-c4cccs4)n3n2)cc1 | – | – | – | – | 32µM | –
COc1ccc(Cn2nc(-c3ccccc3)c(N3CCCCC3)cc2=O)cc1 | – | – | –[15.4 µM] | – | – | –
CSc1nc2c(c(=O)[nH]c(=O)n2C)n1Cc1ccccc1Cl | – | · | – | – | – | –
O=C(Nc1ccc2c(c1)OCO2)c1cccs1 | – | 8.9µM | – | – | – | –
S=c1[nH]nc(-c2ccncc2)n1/N=C/c1cn(-c2ccccc2)nc1-c1ccccc1 | – | · | ? | – | – | –
CCSC1=C(C#N)C(c2ccc(Cl)cc2)C2=C(CCCC2=O)N1 (stereo not drawn) | – | – | – | – | 45µM | –
Cc1nn(CC(=O)NCc2ccc(N(C)C)cc2)c(=O)c2c(C)n(-c3ccc(Cl)cc3)nc12 | – | · | · | ? | · | –
Cc1nn(CCCC(=O)NCc2ccc(F)cc2)c(=O)c2nccn12 | – | · | ? | 28µM | – | –
Cc1ccc(NC(=O)c2nc(S(=O)(=O)Cc3ccccc3C)ncc2Cl)cc1C | ? | · | –[15.4 µM] | – | – | -74
COCCn1c(C)cc(C(=O)CSc2nnc(C)s2)c1C | ? | 10µM | – | – | – | –
CCOc1ccc(NC(=O)CCS(=O)(=O)c2ccc3c(c2)n(C)c(=O)c(=O)n3C)cc1 | – | · | · | – | · | –
CC(=O)N1c2c(cc(Br)cc2S(=O)(=O)NCc2ccc(C)cc2)CC1C (stereo not drawn) | – | · | –[15.4 µM] | – | 35µM | –
O=C(O)CCNc1ccc(NCCC(=O)O)c2c1C(=O)c1ccccc1C2=O | – | · | ? | – | ? | -63
CC(C)OC(=O)c1c(NC(=O)C2c3ccccc3Oc3ccccc32)sc2c1CCCC2 | – | · | · | 22µM | · | –
COc1ccc(S(=O)(=O)N2CCCCCC2)cc1C(=O)N(C)CC(=O)Nc1ccc(F)cc1 | · | · | –[15.4 µM] | – | – | –
COc1ccc(CCC(C)=O)cc1 | · | · | · | · | · | –
COc1ccc(NC(=O)c2cc(-c3ccc(C)o3)nc3ccccc23)c(OC)c1 | · | · | – | · | ? | –
COc1ccc(NC(=O)CN(C)C(=O)CC2CCCC2)cc1 | · | · | –[15.4 µM] | – | – | -74
CC(C)c1cc(-c2nc(-c3ccc(Cl)cc3)no2)n[nH]1 | – | · | · | – | · | –
O=C(/C=C\Nc1ccc2c(c1)OCO2)c1ccccn1 | ? | 14µM | ? | – | – | ·
